The text below walks through data of PubChem BioAssay AID624255 (Broad Institute, 2012).

Molecules are shown by their SMILES. Where “and” joins values, the source holds several entries; their conditions need not be identical. Identical values can stand only once. About 4,600 (6%) of roughly 77,000 compounds were called active. About 1% were inconclusive and are not listed. The entries come from a sample that favours actives as a whole. Unmarked numbers belong to inactive results.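 How the source made its calls: active means mean inhibition above about 93%, with at least 55% of replicates each passing it (limit read from the data, passing the limit was not always enough); inconclusive means only one of those two conditions holds; inactive means neither condition holds.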

A short description of the experiment: T. cruzi intracellular proliferation inhibitors, primary screen, cell-based, beta-gal Tulahuen parasites, NIH3T3 host, luminescence (AID 624255). Conditions: T. cruzi beta-gal in NIH3T3, GalScreen luminescence, 90 h; at 8.34 µM; hits give high values.
One may read the inhibition as the relative decrease from the control value, in per cent. Take `C[C@H](O)C#Cc1ccc2c(c1)O[C@@H](CN(C)Cc1cccnc1)[C@H](C)CN([C@H](C)CO)S2(=O)=O`: the inhibition is 46.1%.
For the compound `COc1ccc(S(=O)(=O)N2CCCCN3[C@H](CO)[C@H](c4ccc(C5=CCCCC5)cc4)[C@@H]3C2)cc1`, the inhibition was 88.5%.
As for `C[C@@H]1CN([C@@H](C)CO)C(=O)c2cc(NC(=O)C3CCCCC3)ccc2O[C@@H](C)CCCCO[C@H]1CN(C)C(=O)CCC(F)(F)F`, the inhibition is 29.9%.
In the case of `COc1cccc(-c2ccc3c(c2)[C@@H]2[C@@H](CCN2C(=O)CN2CCOCC2)[C@H](CO)N3)c1` it was 88.3%; in that of `C[C@H](O)C#Cc1ccc([C@H]2[C@H]3CN(S(=O)(=O)Cc4ccccc4)CCCCN3[C@H]2CO)cc1`, 110% (active).
Regarding `COc1ccc(S(=O)(=O)N2C[C@@H](O)COC[C@H]3O[C@H](CC(=O)N[C@H]4CCN(Cc5ccccc5)C4)CC[C@@H]32)cc1`, the inhibition is 77.6%.
As for `COc1ccc(-c2cnc3c(c2)C(=O)N([C@H](C)CO)C[C@@H](C)[C@H](CN(C)Cc2ccccc2)O3)cc1`, the inhibition was 19.2% and 75.6%.
For `COc1cccc(-c2cnc3c(c2)C(=O)N([C@H](C)CO)C[C@H](C)[C@H](CN(C)S(=O)(=O)c2cccc(F)c2)O3)c1`, the inhibition is 62.3%.
Then `Cc1ccc(-c2ccc([C@H]3[C@H](CO)N4CCCCN(Cc5cncnc5)C[C@@H]34)cc2)cc1`, with 96% (active); and `Cc1cccc(S(=O)(=O)N2CC[C@@H]3[C@H]2c2cc(C#Cc4ccccc4F)ccc2N[C@@H]3CO)c1`, with 62.9%; and `CC(=O)N1CC[C@@H]2[C@@H](CO)N(C)c3ccc(-c4ccc(C#N)cc4)cc3[C@@H]21`, with 52.3%.
For the compound `O=C(C[C@@H]1C[C@H]2c3cc(NS(=O)(=O)c4ccc(F)cc4)ccc3O[C@H]2[C@H](CO)O1)NC1CCCC1`, the inhibition is -34%.
In the case of `CCNC(=O)Nc1ccc2c(c1)C(=O)N(C)[C@@H]1CC[C@H](CC(=O)NC3CCCCC3)O[C@H]1CO2` it was 36%.
In the case of `C[C@@H](O)C#Cc1ccc([C@@H]2[C@H]3CN(S(=O)(=O)c4ccccc4)CCCCN3[C@H]2CO)cc1` it was 26.7%.
As for `COc1ccc(S(=O)(=O)N(C)C[C@@H]2OCCCC[C@@H](C)Oc3ccc(N(C)C)cc3C(=O)N([C@@H](C)CO)C[C@@H]2C)cc1`, the inhibition is 46.8%.
On to `CCCC#Cc1ccc2c(c1)O[C@@H](CN(C)C(=O)CC)[C@H](C)CN([C@H](C)CO)S2(=O)=O`, for which the inhibition is 68.6%.
In the case of `C[C@@H]1CN([C@H](C)CO)C(=O)Cc2cc(N(C)C)ccc2O[C@H]1CN(C)S(C)(=O)=O`, the inhibition is -46%.
In the case of `CC(C)C#Cc1cnc2c(c1)C(=O)N([C@@H](C)CO)C[C@@H](C)[C@H](CN(C)C(=O)CCN1CCCCC1)O2`, the inhibition was 15%.
Take `C[C@H](CO)N1C[C@H](C)[C@H](CN(C)Cc2cccnc2)Oc2cc(C#CC3CCCC3)ccc2S1(=O)=O`: the inhibition is 97.8% (active).
As to `C[C@@H]1CN([C@@H](C)CO)C(=O)c2cc(C#Cc3ccccc3)cnc2O[C@H]1CN(C)C(=O)c1ccccn1`, the inhibition was 108% (active).
Turning to `Cc1cccc(S(=O)(=O)N2CCCCN3[C@@H](CO)[C@H](c4ccc(-c5cccnc5)cc4)[C@@H]3C2)c1`, the inhibition is 12.6%.
For the compound `C[C@H]1CN([C@@H](C)CO)C(=O)c2cc(-c3ccccc3)cnc2O[C@H]1CN(C)C(=O)C1CCOCC1`, the inhibition is 60.3%.
Then `COCC(=O)Nc1ccc2c(c1)[C@@H]1C[C@H](CC(=O)NCc3ccc(Cl)cc3)O[C@H](CO)[C@@H]1O2`, with 0.832%; and `C[C@@H]1CCCCO[C@H](CN(C)C(=O)CCC(F)(F)F)[C@H](C)CN([C@H](C)CO)C(=O)c2cc(NS(C)(=O)=O)ccc2O1`, with 107% (active).
As for `COc1ccc(CN(C)C[C@@H]2OCCCC[C@H](C)Oc3ccc(NC(=O)c4ccccc4)cc3C(=O)N([C@H](C)CO)C[C@H]2C)cc1`, the inhibition was 76.8%.
As for `O=C(NCc1ccccn1)[C@@H]1[C@@H](CO)[C@@H]2Cn3c(ccc(/C=C/c4ccccc4)c3=O)[C@H]1N2CC1CC1`, the inhibition was 110% (active).
On to `C[C@H](CO)N1C[C@H](C)[C@H](CN(C)C(=O)Nc2cccc3ccccc23)Oc2ncc(C#Cc3ccccc3)cc2C1=O`, for which the inhibition is 122% (active).
Turning to `C[C@H]1CN([C@@H](C)CO)C(=O)c2cc(NS(=O)(=O)c3cn(C)cn3)ccc2O[C@H]1CN(C)CC1CCCCC1`, the inhibition is 3.71%.
With `C[C@@H]1CN([C@H](C)CO)C(=O)c2cc(NS(C)(=O)=O)ccc2O[C@@H](C)CCCCO[C@H]1CN(C)S(=O)(=O)c1cn(C)cn1`, the inhibition is 104% (active).
For the compound `O=C(Cc1ccccn1)NCC[C@H]1CC[C@H](NC(=O)Nc2ccc(F)cc2)[C@@H](CO)O1`, the inhibition is 10.8%.
In the case of `C[C@H](O)C#Cc1ccc([C@@H]2[C@H](CO)N3CCCCN(CC4CC4)C[C@@H]23)cc1` it was 8.49%; in that of `C[C@@H]1CN([C@@H](C)CO)S(=O)(=O)c2ccc(-c3ccncc3)cc2O[C@@H]1CN(C)C(=O)Nc1ccc(F)cc1`, 100% (active); in that of `C/C=C/c1ccc2c(c1)O[C@@H](CN(C)C(=O)c1ccccn1)[C@H](C)CN([C@@H](C)CO)S2(=O)=O`, 11.4%.
Then `C[C@H](CO)N1C[C@H](C)[C@@H](CN(C)Cc2ccccc2)Oc2ccc(NC(=O)Nc3ccc4c(c3)OCO4)cc2C1=O`, with 8.73%; and `C[C@H](CO)N1C[C@H](C)[C@@H](CN(C)S(=O)(=O)c2ccc(F)cc2)Oc2cc(C3=CCCC3)ccc2S1(=O)=O`, with 114% (active).
`O=C(NC1CCCCC1)[C@@H]1[C@@H](CO)[C@@H]2Cn3c(cccc3=O)[C@@H]2N1C(=O)CC1CC1`: the inhibition was -9.4%.
Consider `O=C(N[C@@H]1CC[C@H](CCn2cc(-c3ccccc3)nn2)O[C@H]1CO)c1cnccn1`, for which the inhibition is 20.6%.
In the case of `COc1ccc(S(=O)(=O)N(C)C[C@@H]2OCCCC[C@H](C)Oc3ccc(NC(=O)Nc4ccccc4)cc3C(=O)N([C@@H](C)CO)C[C@H]2C)cc1` it was 37.1%; in that of `N#Cc1ccc(-c2ccc3c(c2)[C@H]2[C@H](CCN2Cc2ccc4c(c2)OCO4)[C@@H](CO)N3)cc1`, 79.2%; in that of `CC(=O)N1[C@H](CO)[C@H]2c3ccccc3N(C(=O)c3ccc(F)cc3)C[C@H]21`, 14.7%.
Then `COc1ccc(S(=O)(=O)Nc2ccc3c(c2)C(=O)N([C@@H](C)CO)C[C@H](C)[C@H](CN(C)S(=O)(=O)c2ccc(F)cc2)OCCCC[C@@H](C)O3)cc1`, with 94.5%; and `C[C@@H]1CCCCO[C@H](CN(C)S(C)(=O)=O)[C@@H](C)CN([C@@H](C)CO)C(=O)c2cc(NC(=O)CCC(F)(F)F)ccc2O1`, with 31.3%.
Consider `C[C@@H]1CCCCO[C@@H](CN(C)Cc2ccccc2)[C@H](C)CN([C@H](C)CO)C(=O)c2cc(NC(=O)Nc3cccc4ccccc34)ccc2O1`, for which the inhibition was 112% (active).
For `COc1cccc(S(=O)(=O)N2C[C@@H](O)COC[C@H]3O[C@H](CC(=O)N4CCCCC4)CC[C@@H]32)c1`, the inhibition is 25.3%.
For `C[C@@H]1CN([C@@H](C)CO)C(=O)c2cc(-c3ccc(C#N)cc3)cnc2O[C@H]1CN(C)C(=O)CN(C)C`, the inhibition is 30.7%.
Then `COc1cccc(S(=O)(=O)N2C[C@@H](O)COC[C@H]3O[C@@H](CC(=O)N4CCOCC4)CC[C@@H]32)c1`, with 22.5%; and `CO[C@@H]1CN(C)C(=O)c2ccc(NC(=O)Nc3ccccc3)cc2OC[C@@H](C)N(C(=O)CN(C)C)C[C@H]1C`, with -44.4%.
With `COc1ccc(S(=O)(=O)Nc2ccc3c(c2)CC(=O)N([C@H](C)CO)C[C@H](C)[C@H](CN(C)Cc2ccc(C(F)(F)F)cc2)O3)cc1`, the inhibition was 75%.
In the case of `COc1ccc(NC(=O)Nc2ccc3c(c2)C(=O)N([C@@H](C)CO)C[C@H](C)[C@H](CN(C)C(=O)Nc2ccccc2)OCCCC[C@@H](C)O3)cc1` it was 54%; in that of `Cc1noc(C)c1NC(=O)Nc1ccc2c(c1)C(=O)N([C@H](C)CO)C[C@@H](C)[C@H](CN(C)C(=O)Nc1cccc3ccccc13)OCCCC[C@@H](C)O2`, 80.3%; in that of `C[C@@H]1CN([C@H](C)CO)S(=O)(=O)c2ccc(C3=CCCC3)cc2O[C@H]1CN(C)Cc1ccccc1F`, 118% (active).
Consider `C[C@@H]1CN([C@@H](C)CO)S(=O)(=O)c2ccc(C#Cc3cccc(F)c3)cc2O[C@H]1CN(C)S(=O)(=O)c1cn(C)cn1`, for which the inhibition is 61.3% and -15.4%.
In the case of `O=C(C[C@@H]1CC[C@@H]2[C@H](COC[C@@H](O)CN2Cc2ccccc2)O1)NCCc1ccccc1` it was 13.4%; in that of `CN1CCN(C(=O)C[C@H]2CC[C@H]3[C@H](COc4ccc(NC(=O)C5CC5)cc4C(=O)N3C)O2)CC1`, 14.2%.
With `CC(C)C#Cc1ccc2c(c1)O[C@H](CN(C)CC1CCOCC1)[C@@H](C)CN([C@H](C)CO)S2(=O)=O`, the inhibition is 93.8%.
As for `COCC#Cc1ccc([C@H]2[C@H](CO)N3CCCCN(Cc4ccncc4)C[C@@H]23)cc1`, the inhibition was 37.4%.
On to `COc1ccccc1C#Cc1ccc([C@@H]2[C@@H](CO)N3CCCCN(S(C)(=O)=O)C[C@@H]23)cc1`, for which the inhibition is 77.3%.
In the case of `C/C=C/c1ccc([C@H]2[C@H]3CN(S(=O)(=O)c4ccccc4)CCCCN3[C@H]2CO)cc1` it was 123% (active); in that of `C[C@@H](NC(=O)C[C@H]1C[C@H]2c3cc(NC(=O)C4CCOCC4)ccc3O[C@H]2[C@@H](CO)O1)c1ccccc1`, -16.2%.
Take `CO[C@@H]1CN(C)C(=O)c2ccc(NC(=O)c3ccc(F)cc3)cc2OC[C@H](C)NC[C@@H]1C`: the inhibition was -9.72%.
In the case of `CC(C)NC(=O)Nc1ccc2c(c1)C(=O)N([C@H](C)CO)C[C@@H](C)[C@@H](CN(C)S(=O)(=O)c1ccc(Cl)cc1)OCCCC[C@H](C)O2` it was 55%; in that of `COc1cccc(CNC(=O)c2cc3c(c(-c4cccc(-c5ccc(C#N)cc5)c4)n2)[C@@H](CCO)N([S@](=O)C(C)(C)C)C3)c1`, 84.2%; in that of `COc1cccc(NC(=O)N[C@@H]2CC[C@H](CC(=O)NCc3ccccn3)O[C@H]2CO)c1`, -39.2%.
